Pol iota inh: inhibitors of human DNA polymerase iota. Q9UNA4. Pol iota fluorescent replication assay, 10 min. Potency, µM (top dose mostly 115 µM), for the others: at the highest dose activity, negative = inhibition, actives largely listed as inhibitors. 390,000 tested, 1% active
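Fluorescent replication assay read twice, at 0 min and 10 min after adding 50 nM (final) substrate. Enzyme (10 nM) and compounds were first incubated 15 min at room temperature; enzyme-free buffer wells were negative controls.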
Pol kappa inh: inhibitors of human DNA polymerase kappa | Q9UBT6 | purified Pol kappa, fluorescent DNA synthesis assay, 10 min | Potency, µM (titrated, usually from 107 µM), for the others: at the top dose activity, negative = inhibition, most hits filed as inhibitors | 400,000 tested, 0.53% active | AID 588579; also: % is scaled to controls: 0 for no effect and ±100 for the full control effect
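10 nM Pol kappa preincubated 15 min at room temperature with compounds, then reaction started with substrate at 50 nM final. Fluorescence read kinetically at 0 and 10 min; buffer-only wells served as negative control.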
Pol eta inh: inhibitors of human DNA polymerase eta; Q9Y253; recombinant Pol eta, fluorescent DNA replication assay; Potency, µM (series often up to 114 µM), for inactives: top-dose activity change, negative = inhibition, hits mostly inhibitors; 390,000 tested, 1.2% active; AID 588591; also: % is scaled to controls: 0 for no effect and ±100 for the full control effect
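Fluorescent replication assay: 50 nM final substrate added after a 15 min room-temperature compound preincubation with 10 nM enzyme. Signal taken at 0 min and again at 10 min.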
TDP1 block: blocks human tyrosyl-DNA phosphodiesterase 1 | recombinant TDP1, AlphaScreen DNA substrate cleavage | AID 485290 | 350,000 tested, 0.28% active | Potency, µM (highest dose often 130 µM), inactives show at the highest dose activity change, negative = inhibition, usual class: inhibitors; also: % is scaled to controls: 0 for no effect and ±100 for the full control effect; nearly all actives have a fitted effect of over 40% in size
Target sequence (Q9NUW8 whole entry, looked up): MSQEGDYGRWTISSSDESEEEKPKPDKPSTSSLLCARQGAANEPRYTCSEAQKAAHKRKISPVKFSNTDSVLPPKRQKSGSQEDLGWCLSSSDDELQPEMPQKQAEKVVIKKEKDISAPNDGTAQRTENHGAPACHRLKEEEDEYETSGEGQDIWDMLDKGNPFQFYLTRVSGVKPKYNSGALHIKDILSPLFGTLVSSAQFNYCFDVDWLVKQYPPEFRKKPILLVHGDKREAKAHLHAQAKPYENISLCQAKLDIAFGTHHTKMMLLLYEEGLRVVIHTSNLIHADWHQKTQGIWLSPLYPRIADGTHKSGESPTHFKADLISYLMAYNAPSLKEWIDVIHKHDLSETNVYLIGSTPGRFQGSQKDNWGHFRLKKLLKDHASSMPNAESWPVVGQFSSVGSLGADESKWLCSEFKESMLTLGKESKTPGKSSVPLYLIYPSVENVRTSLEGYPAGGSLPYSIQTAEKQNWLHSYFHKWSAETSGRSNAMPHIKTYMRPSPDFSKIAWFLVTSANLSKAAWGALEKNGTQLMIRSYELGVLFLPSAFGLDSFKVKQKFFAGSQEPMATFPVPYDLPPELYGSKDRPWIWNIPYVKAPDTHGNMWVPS
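Steps: enzyme plus compound, 15 min RT; add biotin/phosphotyrosine-FITC oligonucleotide (15 nM final), react 5 min; add donor/acceptor beads (10 ug/ml final), 10 min; read AlphaScreen. Tdp1 at 1 nM final.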
POLB inh: inhibitors of human DNA polymerase beta. Potency, µM (titrated, usually from 114 µM), without a hit: at the highest dose activity change, negative = inhibition, usual class: inhibitors. Pol beta primer extension/strand displacement, fluorescence kinetic. AID 485314. 340,000 tested, 1.3% active. P06746; also: % is scaled to controls: 0 for no effect and ±100 for the full control effect
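Human Pol beta at 10 nM; strand-displacement substrate 50 nM final. Compound exposure 15 min at room temperature before start, reaction 10 min at room temperature.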
The depositor's hits bear a star; ? = inconclusive; nt = no result given; [ ] = another dose, or the depositor's remark. A selection: hits, their analogues and other compounds. The true share with any hit is near 2.4%. Calls follow the shape of the dose curve; as a rule, active = well fitted curve in the direction sought with a large enough effect; inconclusive = small, poorly fitted or top-dose-only effect, or another doubt; inactive = no such curve, though single readings can be large; an effect the other way counts as inactive or inconclusive. Potency is read from the fitted curve at half-maximal effect.

SMILES	Pol iota inh	Pol kappa inh	Pol eta inh	TDP1 block	POLB inh
CCc1cccc2c(-c3ccc(F)cc3)nc(SCC(=O)Nc3ccccc3)nc12	13.9%	-9.3%	-8.7%	4.7%	31.8%
COc1ccc(NC(=O)Cn2c(=O)n(-c3ccc(Cl)cc3)c(=O)c3c(C)c(C(=O)N(C)C)sc32)cc1Cl	4.4%	1.1%[60.1 µM]	7.9%	-3.4%	-5.4%
Cc1ccc(NC(=O)CC(=O)Nc2ccc(C)cc2C)c(C)c1	3.3%	8.5%	-8.9%	nt	38.8%
CCCCCC(=O)Nc1cccc(C2=NOC3(C2)C[C@@H](C(N)=O)N(C(=O)c2cc([N+](=O)[O-])cc([N+](=O)[O-])c2)C3)c1 (some centres undefined)	1.4%	-5.1%	-20.6%	1.2%	-1.9%
Cc1csc(N2CCN(c3cc4nc(-c5ccncc5)[nH]c4cc3Cl)CC2)n1	?	-23.8%	8.3%	nt	35.5µM*
COc1cc(CO)cc(Br)c1OCC(=O)O	-3.8%	13.2%	0.4%	2.0%	19.5%
CC(=O)c1sc2nc(-c3ccco3)ccc2c1N	5.01µM*	79.4µM*	28.2µM*	nt	12.6µM*
CCCCNc1cc(N2CCN(C3CCCCC3)CC2)c2noc3c2c1C(=O)c1ccccc1-3	32.6%	-7.7%	-5.2%	9.0%	-6.6%
Cn1cc(/C=C2/SC(=O)N(CC(=O)Nc3ccc4c(c3)OCO4)C2=O)c2ccccc21	-24.0%	-10.1%	0.4%	-2.0%	24.7%
Cc1ccc(S(=O)(=O)Cc2ccc(C(=O)N3CCN(c4cc(C)ccc4C)CC3)o2)cc1	?	-24.9%	-7.4%	0.0%	39.8µM*
O=C1CSC(=S)N1c1ccc(F)c(Cl)c1	?	-13.6%	0.4%	nt	-0.2%
CCCCc1nc2c(c3c1C[C@H](C)OC3)CN(C(=O)Cc1cccs1)CC2	nt	nt	nt	8.9%[12.3 µM]	nt
CN(C)c1ccc(/C=C2/CCCc3c2nc2ccccc2c3C(=O)O)cc1	?	79.4µM*	nt	nt	nt
O=C(O)c1ccc(CNc2ncnc3nc[nH]c23)cc1	8.5%	10.4%	nt	0.4%	nt
CCCC1([C@H](O)C/C=C/[C@H]2[C@H](O)CC(=O)[C@@H]2CCCCCCC(=O)OC)CCC1	nt	-12.8%[60.1 µM]	nt	1.0%	nt
COc1cccc(NS(=O)(=O)c2ccc3[nH]cc(C(=O)NC4CCCCC4)c(=O)c3c2)c1	?	-31.9%	89.1µM*	-2.3%	?
Fc1ccccc1N1CCN(C(c2ccncc2)c2nnnn2C2CCCC2)CC1 (centres undefined)	79.4µM*	-5.1%	-12.5%	6.0%	4.2%
COc1ccc(OC)c(C(c2c(C)[nH][nH]c2=O)c2c(C)[nH][nH]c2=O)c1	28.2µM*	-10.6%	0.3%	nt	37.5%
CCn1cc2nc(SCC(=O)Nc3ccc(C)cc3C)n(Cc3ccc(C)cc3)c(=O)c2n1	20.8%	-32.5%	79.4µM*	0.0%	10µM*
CCc1ccc(NC(=O)C(=O)NCC(c2cccnc2)N2CCN(Cc3ccccc3)CC2)cc1 (centres undefined)	-18.6%	-4.1%	-8.2%	-5.2%	33.1%
COc1ccc(-n2c(=O)c3c4c(sc3n(CC(=O)C(C)(C)C)c2=O)CCCC4)c(OC)c1	13.5%	-0.4%	-18.1%	8.8%	6.7%
O=S1(=O)N=C(Oc2ccc(Br)cc2)c2ccccc21	nt	nt	nt	2.2%	nt
CCC1CCC2(C1)N=C(Nc1nc3ccccc3o1)NC1=C2C(=O)CCC1 (centres undefined)	nt	nt	nt	1.7%	nt
CCc1ccc(-n2nc(C)c3c(C(=O)Nc4ccc(Cl)cc4)cc(C)nc32)cc1	7.5%	6.0%	-3.1%	0.0%	37.8%
CCOc1cc(/C=C2\C(=O)N(c3nc(-c4ccc(Br)cc4)cs3)N=C2c2ccccc2)ccc1O	?	79.4µM*	10µM*	11.3%	10µM*
SMILES	Pol iota inh	Pol kappa inh	Pol eta inh	TDP1 block	POLB inh
COc1ccc(NC(=O)NNC(=O)c2ccc(-c3ccccc3)cc2)cc1	?	-16.7%	-15.8%	-16.4%	7.94µM*
Cc1ccc(NC(=O)CS(=O)CC(=O)NC(C)CCc2ccco2)cc1Cl (centres undefined)	-38.7%	-28.5%	?	0.0%	31.6µM*
CN(C[C@H](Cc1ccccc1)N(C[C@H](CC1CCCCC1)N(CCc1ccccc1)N=O)N=O)N=O	89.1µM*	?	-12.2%	2.6%	10.9%
CC(=O)N(C(C)=O)N1C(=O)/C(=C/c2ccc(Cl)cc2)SC1=S	25.1µM*	-33.9%	28.2µM*	8.4%	?
CCCCn1c(SCC(=O)NCc2ccco2)nc2ccccc2c1=O	11.2%	-7.9%	?	5.3%	?
COc1ccc(-c2ccc(SCC(=O)Nc3nccs3)nn2)cc1OC	28.0%	0.0%	6.2%	79.4µM*	50.0%
Nc1nc(NCCO)nc(NCC2CCCO2)c1[N+](=O)[O-] (centres undefined)	15.4%	-20.2%	-4.1%	0.0%	22.4µM*
CCc1ccc(CNC(=O)c2ccc(-n3c(C)cc4c3CCC(C)C4)cc2)cc1 (centres undefined)	1.2%	-2.9%	-21.9%	9.9%	2.0%
COc1ccc(/C=C/C(=O)c2ccc([N+](=O)[O-])o2)cc1OC	8.91µM*	5.2%	?	nt	nt
Cc1oc2c(c1C(=O)c1ccccc1)C(=O)C(=O)c1ccccc1-2	0.891µM*	-9.7%	20µM*	10.3%	56.2µM*
CCOC(=O)c1nn(-c2ccc(C)cc2)c(=O)cc1OCC(=O)Nc1ccc(OC)cc1	17.5%	-1.7%	?	44.7µM*	nt
Cc1ccc2c(CC(=O)N3CCN(S(=O)(=O)c4ccc5c(c4)OCCO5)CC3)coc2c1	-6.2%	-4.4%	-0.1%	4.0%	21.0%
COc1cccc(NC(=O)CN(C)CC(=O)NCc2ccco2)c1	12.7%	-1.7%	-4.4%	1.2%	nt
COc1ccc(NC(=O)CSc2ccc(-c3ccco3)nn2)cc1	?	-22.2%	?	-9.2%	31.6µM*
Cc1ccccc1Cn1ccc(NC(=O)c2nn3cccnc3c2Cl)n1	63.9%	-8.3%	-15.3%	0.0%	-0.7%
Cc1cccc(C(=O)Nc2ccc3nc(SCC(=O)N4CCCC4)sc3c2)c1	34.4%	-7.6%	-7.0%	1.6%	-0.5%
O=C(CCN1C(=O)S/C(=C\c2ccc(Cl)cc2)C1=O)Nc1ccc(C(=O)O)cc1	?	-6.4%	-3.8%	28.2µM*	3.9%
CC(=O)Nc1cccc(NC(=O)Nc2cccc3ccccc23)c1	?	-3.3%	8.5%	-0.1%	50.1µM*
O=C(Nc1nccs1)[C@@H]1CC=C[C@@H]2CCN(Cc3ccc(Cl)c(Cl)c3)C(=O)[C@@H]21	9.1%	-9.2%	nt	nt	nt
O=C(C[n+]1cc(Br)cc(Br)c1)c1ccc2ccccc2c1	30.1%	-22.1%	nt	nt	nt
Cc1ccccc1C(=O)N1CCc2cc(-c3nc(NC(=O)Cc4ccc5c(c4)OCO5)sc3C)ccc21	3.6%	-15.7%	1.0%	0.0%	0.251µM*
O=C(Nc1cccc(Cl)c1)c1ccc2c(c1)CCN2S(=O)(=O)c1ccccc1	-13.1%	-2.7%	-4.2%	-7.0%	0.8%
Cc1ccc(-n2c(O)c(/C=N/c3ncn[nH]3)c3ccccc3c2=O)cc1	0.5%	-6.4%	-21.4%	3.8%	12.6µM*

High-throughput results as filed in PubChem BioAssay.
